What all share (settings): mRNA level, 48 h; actives raise or lower the signal
Read-out in test [1]: Alkaline Phosphatase, Placental (ALPP) gene, ALPP (gene 250)
Put plainly: LTEA_HepaRG_ALPP: Life Technologies and Expression Analysis (LTEA) Assay for Alkaline Phosphatase, Placental (ALPP) gene using HepaRG (AID 2283468). In short, it runs like this:
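HepaRG, 48 h plating then 48 h dosing, serum-free induction medium, 0.5% DMSO. 8 conc, half-log, max 100 uM, duplicates. Endpoint: ALPP transcript by qRT-PCR, housekeeping-normalized; gain or loss fitted vs DMSO.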

Read-out in test [2]: Bcl-2 (BAD) gene, BAD (gene 572)
Put plainly: LTEA_HepaRG_BAD: Life Technologies and Expression Analysis (LTEA) Assay for Bcl-2 (BAD) gene using HepaRG (AID 2283469). In short, it runs like this:
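Activity values reflect up- or down-regulation of BAD mRNA in human HepaRG hepatic cells treated 48 h in serum-free medium, with eight-point half-log dosing capped at 100 uM and 0.5% DMSO vehicle.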

Read-out in test [3]: Bcl-2 (BAX) gene, BAX (gene 581)
Put plainly: LTEA_HepaRG_BAX: Life Technologies and Expression Analysis (LTEA) Assay for Bcl-2 (BAX) gene using HepaRG (AID 2283470). The method in brief: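 Cells were thawed, plated for 48 h, moved to serum-free induction medium and dosed for 48 h (highest concentration 100 uM, half-log steps, 0.5% DMSO). Total RNA was then analysed for BAX expression by qRT-PCR.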

Read-out in test [4]: adenosine kinase (ADK) gene, ADK (gene 132)
Put plainly: LTEA_HepaRG_ADK: Life Technologies and Expression Analysis (LTEA) Assay for adenosine kinase (ADK) gene using HepaRG (AID 2283471). In short, it runs like this: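 HepaRG (human liver), 48 h chemical exposure, 8-pt half-log series, top 100 uM, 0.5% DMSO vehicle. Readout: ADK mRNA by qRT-PCR vs housekeeping genes; bidirectional curve fit relative to DMSO baseline.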

Read-out in test [5]: Alpha-fetoprotein (AFP) gene, AFP (gene 174)
Kind of test: LTEA_HepaRG_AFP: Life Technologies and Expression Analysis (LTEA) Assay for Alpha-fetoprotein (AFP) gene using HepaRG (AID 2283472). In short, it runs like this: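 Chemicals were tested on differentiated HepaRG cells for 48 hours at eight concentrations up to 100 uM, with 0.5% DMSO as vehicle. AFP expression was then quantified by qRT-PCR and analyzed for gain or loss relative to DMSO.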

Read-out in test [6]: BCL2L11 (gene 10018)
Kind of test: LTEA_HepaRG_BCL2L11: Life Technologies and Expression Analysis (LTEA) Assay for Bcl-2 (BCL2L11) gene using HepaRG (AID 2283473). In short, it runs like this: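 Read-out is BCL2L11 transcript level by qRT-PCR, normalized to three housekeeping genes and fitted bidirectionally against 0.5% DMSO vehicle. HepaRG cells received chemicals for 48 h in serum-free induction medium, 100 uM down in half-log dilutions.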

Read-out in test [7]: Apoptosis regulator Bcl-2 (Homo sapiens) (UniProt P10415)
Put plainly: LTEA_HepaRG_BCL2: Life Technologies and Expression Analysis (LTEA) Assay for Bcl-2 gene using HepaRG (AID 2283475).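 Further: BCL2 transcript by TaqMan qRT-PCR normalised to ACTB GAPDH and POLR2A.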 The method in brief:
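Plated human HepaRG cells are exposed to test chemicals for 48 h across eight concentrations from 100 uM downward in half-log steps (0.5% DMSO). BCL2 expression is then measured by qRT-PCR with housekeeping normalisation and fitted bidirectionally against vehicle.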

Read-out in test [8]: Bcl-2 (BID) gene, BID (gene 637)
Put plainly: LTEA_HepaRG_BID: Life Technologies and Expression Analysis (LTEA) Assay for Bcl-2 (BID) gene using HepaRG (AID 2283476). In short, it runs like this:
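Cells are plated, cultured 48 h, switched to serum-free induction medium, then dosed 48 h (100 uM top, half-log steps, 0.5% DMSO). RNA is isolated and BID expression read by qRT-PCR.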

Read-out in test [9]: Caspase-3 (Homo sapiens) (UniProt P42574)
Put plainly: LTEA_HepaRG_CASP3: Life Technologies and Expression Analysis (LTEA) Assay for cysteine-aspartic acid protease (CASP3) using HepaRG (AID 2283477). In short, it runs like this: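 Read-out is CASP3 mRNA level by TaqMan qRT-PCR in human HepaRG cells after 48 h chemical exposure. Eight half-log concentrations topping at 100 uM were tested in 0.5% DMSO; gain or loss was fitted relative to DMSO.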

Read-out in test [10]: Cytochrome P450 (CYP24A1), CYP24A1 (gene 1591)
Kind of test: LTEA_HepaRG_CYP24A1: Life Technologies and Expression Analysis (LTEA) Assay for Cytochrome P450 (CYP24A1) using HepaRG (AID 2283478). The method in brief: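 HepaRG, 48 h chemical exposure, 8-pt half-log CRC from 100 uM, 0.5% DMSO vehicle, duplicates. Endpoint: CYP24A1 mRNA by Fluidigm TaqMan qRT-PCR, normalized ACTB/GAPDH/POLR2A; gain/loss fit vs DMSO.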

Read-out in test [11]: Cytochrome P450 (CYP1A2), CYP1A2 (gene 1544)
Kind of test: LTEA_HepaRG_CYP1A2: Life Technologies and Expression Analysis (LTEA) Assay for Cytochrome P450 (CYP1A2) using HepaRG (AID 2283479). In short, it runs like this:
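CYP1A2 transcript induction or loss, quantified by Fluidigm qRT-PCR against three housekeeping genes, was fitted bidirectionally against 0.5% DMSO controls. Human HepaRG cells received eight half-log concentrations from 100 uM over 48 h.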

Read-out in test [12]: Cytochrome P450 (CYP2B6), CYP2B6 (gene 1555)
Put plainly: LTEA_HepaRG_CYP2B6: Life Technologies and Expression Analysis (LTEA) Assay for Cytochrome P450 (CYP2B6) using HepaRG (AID 2283481). In short, it runs like this: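 HepaRG cells plated 48 h, switched to serum-free induction medium, then dosed 48 h (8 points, half-log from 100 uM, 0.5% DMSO). RNA isolated; CYP2B6 expression measured by qRT-PCR; gain or loss fitted relative to DMSO.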

Read-out in test [13]: Cytochrome P450 2C19 (Homo sapiens) (UniProt P33261)
Kind of test: LTEA_HepaRG_CYP2C19: Life Technologies and Expression Analysis (LTEA) Assay for CYP2C19 using HepaRG (AID 2283482). The method in brief: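 Transcript levels of CYP2C19 were quantified by qRT-PCR after HepaRG cells were treated for 48 hours with test chemicals up to 100 uM (eight half-log concentrations, 0.5% DMSO vehicle). Gain or loss of signal was fitted relative to DMSO.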

Read-out in test [14]: CYP2C8 (gene 1558)
Kind of test: LTEA_HepaRG_CYP2C8: Life Technologies and Expression Analysis (LTEA) Assay for CYP2C8 using HepaRG (AID 2283483). The method in brief:
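This is a transcriptional endpoint in HepaRG cultures: 48 h exposure, highest concentration 100 uM. CYP2C8 mRNA is quantified by TaqMan qRT-PCR.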

Read-out in test [15]: CYP2C9 (gene 1559)
Put plainly: LTEA_HepaRG_CYP2C9: Life Technologies and Expression Analysis (LTEA) Assay for CYP2C9 using HepaRG (AID 2283484). In short, it runs like this:
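Eight-point concentration-response (highest 100 uM, half-log dilutions) in HepaRG cells for 48 h; CYP2C9 expression by qRT-PCR normalized to ACTB, GAPDH, POLR2A. Bidirectional fit, DMSO baseline.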

Read-out in test [16]: CYP2E1 (gene 1571)
Kind of test: LTEA_HepaRG_CYP2E1: Life Technologies and Expression Analysis (LTEA) Assay for CYP2E1 using HepaRG (AID 2283485). In short, it runs like this: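 Readout is qRT-PCR of CYP2E1 mRNA, normalized to three housekeeping genes and fitted bidirectionally against 0.5% DMSO. HepaRG cells were dosed 48 h at eight concentrations, highest 100 uM with half-log dilutions.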

Read-out in test [17]: CYP4A11 (gene 1579)
Kind of test: LTEA_HepaRG_CYP4A11: Life Technologies and Expression Analysis (LTEA) Assay for CYP4A11 using HepaRG (AID 2283486). The method in brief: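 HepaRG, 48 h chem exposure, 8 conc (100 uM top, half-log), 0.5% DMSO vehicle; qRT-PCR readout, housekeeping-gene normalized; bidirectional curve fit vs DMSO baseline.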

Read-out in test [18]: Cytochrome P450 3A4 (Homo sapiens) (UniProt P08684)
Put plainly: LTEA_HepaRG_CYP3A4: Life Technologies and Expression Analysis (LTEA) Assay for CYP3A4 using HepaRG (AID 2283487). In short, it runs like this: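 CYP3A4 transcript measured by TaqMan qRT-PCR and normalized to three housekeeping genes after 48 h chemical exposure of human HepaRG cells. Top concentration 100 uM, half-log steps, 0.5% DMSO vehicle; gain or loss fitted against DMSO baseline.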

Read-out in test [19]: DNA damage-inducible transcript 3 (DDIT3), DDIT3 (gene 1649)
Kind of test: LTEA_HepaRG_DDIT3: Life Technologies and Expression Analysis (LTEA) Assay for DNA damage-inducible transcript 3 (DDIT3) using HepaRG (AID 2283488). The method in brief: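 Cells are human HepaRG liver cells treated for 48 h with eight half-log concentrations up to 100 uM in 0.5% DMSO. Transcript levels come from qRT-PCR normalized to three housekeeping genes, with activity fitted in both directions relative to vehicle.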

Read-out in test [20]: Pro-epidermal growth factor (Homo sapiens) (UniProt P01133)
Kind of test: LTEA_HepaRG_EGF: Life Technologies and Expression Analysis (LTEA) Assay for Epidermal growth factor (EGF) using HepaRG (AID 2283489). In short, it runs like this: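 HepaRG, 48 h dosing, 100 uM top, half-log x8, 0.5% DMSO. Readout: TaqMan qRT-PCR (Fluidigm array), housekeeping-normalized. Gain or loss of signal fit vs DMSO.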

Active and inactive are the calls of the source. How the source made its calls: active means hit-call score of the fitted dose curve at least 0.9, where 1 is the maximum; inactive means score below 0.9.

Sequence of Apoptosis regulator Bcl-2 (Homo sapiens) (P10415 whole entry, looked up): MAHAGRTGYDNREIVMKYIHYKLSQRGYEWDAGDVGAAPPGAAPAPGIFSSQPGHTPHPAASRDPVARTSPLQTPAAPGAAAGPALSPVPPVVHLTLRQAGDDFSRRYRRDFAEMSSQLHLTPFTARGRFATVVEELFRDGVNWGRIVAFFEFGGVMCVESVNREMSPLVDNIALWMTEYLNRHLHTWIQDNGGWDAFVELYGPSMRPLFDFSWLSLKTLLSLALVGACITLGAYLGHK
Sequence of Cytochrome P450 2C19 (Homo sapiens) (P33261 whole entry, looked up): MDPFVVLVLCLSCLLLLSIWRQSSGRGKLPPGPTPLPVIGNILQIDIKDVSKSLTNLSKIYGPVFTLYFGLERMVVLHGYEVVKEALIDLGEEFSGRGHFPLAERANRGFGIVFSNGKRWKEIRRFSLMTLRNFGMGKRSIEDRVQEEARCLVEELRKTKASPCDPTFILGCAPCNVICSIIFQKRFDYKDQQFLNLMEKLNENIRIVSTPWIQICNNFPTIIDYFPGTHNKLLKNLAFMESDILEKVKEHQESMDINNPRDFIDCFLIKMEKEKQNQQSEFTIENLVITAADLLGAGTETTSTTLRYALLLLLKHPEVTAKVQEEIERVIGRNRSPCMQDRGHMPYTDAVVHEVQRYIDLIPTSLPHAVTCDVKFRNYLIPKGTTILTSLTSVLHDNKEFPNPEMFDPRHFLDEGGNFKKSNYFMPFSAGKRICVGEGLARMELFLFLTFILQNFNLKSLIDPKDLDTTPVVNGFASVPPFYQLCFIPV
Sequence of Caspase-3 (Homo sapiens) (P42574 whole entry, looked up): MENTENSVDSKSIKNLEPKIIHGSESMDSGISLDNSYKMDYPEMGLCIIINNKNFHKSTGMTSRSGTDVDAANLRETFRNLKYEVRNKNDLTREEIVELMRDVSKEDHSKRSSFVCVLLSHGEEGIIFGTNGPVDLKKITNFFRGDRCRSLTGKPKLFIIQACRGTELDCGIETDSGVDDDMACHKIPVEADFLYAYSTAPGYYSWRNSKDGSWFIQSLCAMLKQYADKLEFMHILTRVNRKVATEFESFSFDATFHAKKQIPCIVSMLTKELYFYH
Sequence of Cytochrome P450 3A4 (Homo sapiens) (P08684 whole entry, looked up): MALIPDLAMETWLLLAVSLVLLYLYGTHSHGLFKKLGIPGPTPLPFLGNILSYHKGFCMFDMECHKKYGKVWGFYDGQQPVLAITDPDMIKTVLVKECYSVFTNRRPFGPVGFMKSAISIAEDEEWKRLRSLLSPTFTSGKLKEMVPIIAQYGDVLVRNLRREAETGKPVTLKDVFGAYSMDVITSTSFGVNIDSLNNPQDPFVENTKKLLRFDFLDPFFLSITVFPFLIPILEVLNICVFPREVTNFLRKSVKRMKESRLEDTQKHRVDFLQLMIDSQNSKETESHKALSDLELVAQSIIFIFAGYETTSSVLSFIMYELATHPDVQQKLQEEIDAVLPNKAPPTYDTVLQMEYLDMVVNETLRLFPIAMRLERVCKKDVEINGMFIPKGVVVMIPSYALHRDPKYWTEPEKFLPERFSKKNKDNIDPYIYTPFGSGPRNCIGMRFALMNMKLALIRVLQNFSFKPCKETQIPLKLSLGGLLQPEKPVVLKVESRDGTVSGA

Consider `CC(C)(C)c1ccccc1O`, for which the result in test [1], in test [2], in test [3], in [4], in test [5] and in [6] was inactive. In addition, the compound was classed as inactive in [7], in [8], in test [9], in [10], in test [11] and in test [15]. In addition, the call in test [17], in [19] and in [20] was inactive. Besides, the half-maximal activity concentration (AC50) in test [12] was 1.63 µM (active); in test [13], 1.47 µM (active); in test [14], 6.35 µM (active); in test [16], 15.1 µM (active); in test [18], 12.6 µM (active).
For `Clc1cccc(Cl)c1`, the call in [1], in [2], in test [3], in [4], in [5] and in [6] was inactive. Besides, the outcome in test [7], in test [8], in [9], in test [10], in test [11] and in test [12] was inactive. The compound was called inactive in test [13], in test [14], in [15], in [16], in test [17] and in test [18]. Also, the compound was classed as inactive in [19] and in test [20].
`O=C(O)C1(c2ccc3c(c2)OC[C@H](Cc2ccc(-c4ccccc4)cc2)[C@H]3O)CCCC1`: the compound was called inactive in test [1], in test [2], in test [4], in test [5], in [6] and in test [7]. For the same compound, the compound was called inactive in [8], in test [10], in test [12], in test [13], in test [14] and in [15]. For the same compound, the outcome in test [17] and in test [20] was inactive. For the same compound, the AC50 is 66.2 µM (active) in [3]; 79 µM (active) in test [9]; 25 µM (active) in [11]; 84.5 µM (active) in test [16]; 4.6 µM (active) in [18]; 50 µM (active) in [19].
Turning to `CN(C)C(=S)S`, the call in test [1], in test [2], in [3], in [4], in [5] and in [6] was inactive. Moreover, the outcome in test [7], in [8], in test [9], in test [10], in test [13] and in test [14] was inactive. The call in test [15], in test [16], in test [17], in test [18] and in test [19] was inactive. In addition, the AC50 in test [11] is 72.3 µM (active); in [12], 29.7 µM (active).

The record behind these values is PubChem BioAssay (EPA / NIEHS).
